Rows were chosen to be rich in hits. Some 3.3% of all compounds tested hit in one or more screens of this group.
esBAF inh = Bmi1 luciferase reporter increase in mESCs, primary screen, esBAF inhibitor project, mouse ES cells, Bmi1 luciferase knock-in, single point; 24 h; 100% = twice the neutral-well signal; reporter increase, % at 12.5 µM; hit rate 2% among 350,000; AID 602393, 2012; in the data active = activation above about 40%; inconclusive = no clear call, values can overlap the other calls;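 also: 0% = median of the plate's neutral control wells and 100% = double that signal; a rise in the Bmi1 reporter signal indicates esBAF inhibition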
GAA850 FXN act = FXN promoter activators, primary screen, cell-based, luciferase luminescence, HEK293 lucGAA850 | HEK293 lucGAA850 FXN promoter luciferase reporter, 24 h; percent of 10 µM SAHA response | activation, % at 6 µM | hit rate 0.56% among 360,000;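 active = activation above the average of all compounds screened plus 3 SD, cutoff fixed separately per campaign, cut at about 7.5% in these data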;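 also: 0% = DMSO wells and 100% = 10 µM SAHA wells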
Wnt bcat act = Wnt/beta-catenin pathway activators, primary screen, cell-based, plate reader, single point; Wnt/beta-catenin reporter cell assay, activator; activation, % at 9.35 µM; hit rate 1.2% among 300,000; AID 743398, 2014; in the data active = activation above about 30%, passing the limit was not always enough; inconclusive = no clear call, values can overlap the other calls;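 also: 0% = neutral control wells and 100% = positive control wells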
MITF TRPM1 HTS = activators of MITF-driven TRPM1 promoter reporter, primary screen, cell-based, SK-MEL-5, luciferase, single point | SK-MEL-5 TRPM1-promoter luciferase, 24 h; % of positive control, neutral wells = 0 | activation, % at 12.5 µM | hit rate 0.75% among 300,000 | AID 588334, 2011;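 active = mean activation of at least 80% with every replicate also reaching 80%; inconclusive = mean reaches 80% but some replicate falls short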;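 also: 0% = neutral control wells and 100% = parthenolide positive control wells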
C2C12 statin = suppressors of statin myotoxicity in C2C12 myotubes, primary screen, cell-based, single point, plate reader; C2C12 myotubes + simvastatin, ATP luminescence, 48 h; scaled: DMSO 0, geranylgeraniol control 100; rescue of ATP level, % at 7.49 µM; hit rate 0.78% among 330,000; AID 602340, 2012;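 active = mean ATP rescue above about 67%, or every replicate alone reaching that limit, limit read from the data, passing the limit was not always enough; inconclusive = no clear call, values can overlap the other calls; inactive = mean under the limit and some replicate under it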;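 also: myotubes were challenged with 10 µM simvastatin during compound exposure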
* hit, by the source's call; ? = inconclusive; . = not tested or not shown.

SMILES	esBAF inh	GAA850 FXN act	Wnt bcat act	MITF TRPM1 HTS	C2C12 statin
COCC(=O)N(C)C[C@@H]1Oc2ncc(-c3ccccc3C)cc2C(=O)N([C@H](C)CO)C[C@@H]1C	5	.	.	.	-2
COn1c(-c2ccc(Cl)cc2)nc2ccc(Cl)cc21	5	5	57*	22	-13
COCn1c(-c2ccc(OC)c(OC)c2)nc2ccccc21	47*	4	.	.	-2
COc1ccc(/C=C/c2nc3ccccc3n2Cc2ccc(OC)c(OC)c2)cc1	?	3	23	108*	-4
CC(=O)N(C)c1ccc(OCC(O)COc2ccc(N(C)C(C)=O)cc2)cc1	2	1	.	6	125*
OC(CCN1CCCCC1)(c1ccccc1)c1ccccc1	6	-1	-1	-1	-2
COc1cc(OC)c2c(=O)cc(-c3ccccc3)oc2c1	36	6	52*	47	3
CO[C@H]1CN(C)C(=O)c2cc(NC(=O)Nc3cc(F)ccc3F)ccc2OC[C@@H](C)N(C(=O)c2ccccn2)C[C@@H]1C	-3	.	.	.	-2
O=C(C[C@H]1CC[C@@H](NC(=O)C2CC2)[C@H](CO)O1)NC1CCC1	3	.	.	.	6
CC(C)NC(=O)N[C@H]1CC[C@H](CC(=O)NCc2ccc(Oc3ccccc3)cc2)O[C@H]1CO	4	.	.	.	11
C[C@H]1CN([C@@H](C)CO)C(=O)Cc2cc(NC(=O)NC3CCCCC3)ccc2O[C@@H]1CN(C)C(=O)Nc1cccc2ccccc12	-2	.	.	.	36
CN(CC(=O)Nc1cccc(F)c1)C(=O)c1cn2ccccc2n1	-5	1	-6	-5	6
O=C(NCCNC(=O)c1ccccc1)c1ccccc1	.	-1	-4	10	.
CC(=O)Nc1ccc2ccccc2c1	25	3	.	24	1
COc1ccc(/C=C/C(=O)c2ccc[nH]2)c(OC)c1OC	47*	1	22	.	.
Cn1c(=NC(=O)c2ccccc2[N+](=O)[O-])sc2cccc(F)c21	24	7	?	100*	1
Cc1cc(N=Nc2ccccc2)cc(C)c1NC(=O)C(F)(F)F	.	6	43*	107*	.
Cc1ccc(S(=O)(=O)N[C@@H]2CC[C@H](CCNC(=O)C3CCC3)O[C@@H]2CO)cc1	0	.	.	.	4
CCOC(=O)c1ccc(CNC(=O)c2cc(COc3ccccc3SC)on2)o1	54*	4	30	103*	15
Cn1nnc(NC(=O)CSc2nnnn2-c2ccc(F)cc2)n1	-8	-2	-2	.	-18
Cc1cccc(C)c1NC(=O)/C(C#N)=C/c1ccc(-c2ccc(C(=O)O)cc2)o1	128*	4	21	.	-3
CN1C(=O)c2cc(NC(=O)c3ccccc3)ccc2OC[C@@H]2O[C@@H](CC(=O)O)CC[C@H]21	-1	.	.	.	-1
N#CC(Cc1ccc(OC(F)F)cc1)c1nc2ccccc2[nH]1 (stereo not given)	60*	1	25	91*	-9
COc1ccccc1OCCCC(=O)Nc1nccs1	82*	2	6	59	9
CN(C)/C=C/C(=O)c1ccc(N2CCN(c3ncc(C(F)(F)F)cc3Cl)CC2)cc1	18	-2	.	-27	134*
SMILES	esBAF inh	GAA850 FXN act	Wnt bcat act	MITF TRPM1 HTS	C2C12 statin
Cn1cccc1C(=O)OCC(=O)NCc1ccc2c(c1)OCO2	0	0	1	5	7
C[C@@H]1CCCCO[C@@H](CN(C)S(=O)(=O)c2ccc(Cl)cc2)[C@H](C)CN([C@@H](C)CO)C(=O)c2cc(NC(=O)c3ccncc3)ccc2O1	10	.	.	.	.
O=c1cc(-c2ccco2)oc2ccc(Cl)cc12	20	1	.	49	73*
CC(C)(C)c1ccc(C(=O)NC(=S)Nn2cnnc2)cc1	44*	3	10	11	-3
Cc1cc(C(=O)NC(=S)Nc2cccc(NC(=O)C(C)C)c2)ccc1[N+](=O)[O-]	49*	3	10	23	-5
Cc1cc2nc(-c3ccc[nH]c3=O)n(Cc3cccc(F)c3)c2cc1C	8	3	4	-2	18
O=C(O)Cn1cc(/C=N/Nc2ccc([N+](=O)[O-])cn2)c2ccccc21	5	4	-2	-22	4
Cc1cc2ncc(-c3ccccc3)nc2cc1C	-12	4	45*	37	-26
Nc1c(-c2ccc(Cl)cc2)cnc2ncnn12	-4	1	-1	-8	5
CC(C)(C)C(=O)CSc1nnc(Nc2ccccc2)s1	74*	4	27	68	-1
CCOC(=O)c1c(NC(=O)Cc2cccs2)sc(C(=O)NC2CCCCC2)c1C	-14	0	0	-11	78*
Cc1oc2c(O)c(O)ccc2c(=O)c1-c1cnn(-c2ccccc2)c1	-8	6	.	.	.
COc1cccc(CNC(=O)C[C@@H]2CC[C@H](NC(=O)C3CCC3)[C@@H](CO)O2)c1	-1	.	.	.	-1
COc1cc(C)ccc1OCc1cc(C(=O)N2C[C@H]3CC[C@H]2C3)no1	13	0	10	25	1
c1ccc2nc3c(nc2c1)[nH]c1ccccc13	.	7	93*	13	.
CC(C)Oc1cccc(-c2cc(C(=O)N3CCN(c4ncccn4)CC3)c3ccccc3n2)c1	60*	-5	-6	51	32
Cc1cc(O)ccc1Nc1nc(-c2cccnc2)cs1	33	3	17	.	-7
Cc1ccc(S(=O)(=O)Nc2ccc3c(c2)C(=O)N([C@@H](C)CO)C[C@H](C)[C@H](CN(C)Cc2ccc(C(F)(F)F)cc2)OCCCC[C@H](C)O3)cc1	-2	.	.	.	.
Cc1nnc(SCC(=O)NCc2ccco2)n1-c1ccccc1	-3	1	.	.	1
C[C@@H]1CN([C@H](C)CO)C(=O)c2cccc(NC(=O)C3CCCCC3)c2O[C@@H]1CN(C)CC1CC1	1	.	.	.	-2
CCOC(=O)C1CCCCN1C(=O)c1oc2c(Cl)cc(C)cc2c1C (stereo not given)	2	1	-1	5	-7
COc1ccccc1NC(=O)C(=O)N/N=C/c1cccs1	76*	7	15	48	5
CCCCOc1ccc(C(O)(CCN2CCOCC2)c2ccccc2)cc1 (stereo not given)	10	0	-3	8	-10
C[C@@H]1CN([C@H](C)CO)C(=O)Cc2cc(NC(=O)Cc3ccccc3)ccc2O[C@@H]1CN(C)C(=O)Nc1cccc2ccccc12	2	.	.	.	20
CCCNC(=O)C[C@@H]1CC[C@H]2[C@H](COc3ccc(NC(=O)c4cscn4)cc3C(=O)N2C)O1	3	.	.	.	36
CSc1nc2ccc(NC(=O)c3cc4ccccc4o3)cc2s1	.	2	58*	54	.
COCc1cn(CC[C@@H]2CC[C@H](NC(=O)Nc3ccc(OC)cc3)[C@@H](CO)O2)nn1	-3	.	.	.	1

Assay outcomes from PubChem.
